Experiment [1] concerns the target Thyrotropin-releasing hormone receptor (Homo sapiens) (UniProt P34981). As to the kind of experiment: qHTS assay to identify small molecule agonists of the thyrotropin-releasing hormone receptor (TRHR) signaling pathway (AID 1346891; calls by dose curve;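 note: HEK293 cells expressing TRHR with calcium dye readout; series mostly up to about 58 µM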). In a few lines:
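Cells: TRHR-Hek293, seeded and incubated 18 h. Dye loading: 2 h at 37 °C. Compound added from DMSO stock by pin tool. Read-out: kinetic calcium fluorescence over 3 min.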
Background: qHTS replaces the single test concentration by a dilution series.

Experiment [2] can be described thus: Human pregnane X receptor (PXR) small molecule agonists, qHTS cell viability counter screen (AID 1346977). Note: nearly all actives have a fitted effect of over 50% in size. The essentials: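 Cytotoxicity counter screen run in the same wells as the PXR luciferase assay, using PXR-Luc HepG2 cells in charcoal-stripped serum medium. Viability: CellTiter-Fluor fluorescence after 24hr compound treatment.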
Experiment [3] in a line: Caspase-3/7 induction in HepG2 cells by small molecules, qHTS assay (AID 1346978). Note: nearly all actives have a fitted effect of over 15% in size. In a few lines:
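Caspase-3/7 induction was measured by Caspase-Glo 3/7 luminescence (30 min, room temperature) after a 17 hr compound exposure of wild-type HepG2 cells seeded at 2,000 per well and pre-incubated 5 hr.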

Experiment [4] is described as follows: Caspase-3/7 induction in CHO-K1 cells by small molecules, qHTS cell viability counter screen (AID 1346979). Note: nearly all actives have a fitted effect of over 35% in size. Note: potency is the fitted concentration of half-maximal effect. The essentials:
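Cytotoxicity counter screen run in parallel with the caspase-3/7 assay: CHO-K1 cells, 16hr compound treatment at 37C, then CellTiter-Fluor for 1hr before fluorescence reading.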

Experiment [5] is described as follows: Caspase-3/7 induction in CHO-K1 cells by small molecules, qHTS assay (AID 1346980). Note: nearly all actives have a fitted effect of over 15% in size. In a few lines: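 Luminescent Caspase-Glo 3/7 read (30min, room temperature) quantified apoptosis induction. Cells were wild-type CHO-K1, treated with compound for 17hr at 37 C and 5% CO2.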
Experiment [6] can be described thus: Caspase-3/7 induction in HepG2 cells by small molecules, qHTS cell viability counter screen (AID 1346981). Note: nearly all actives have a fitted effect of over 30% in size. Note: potency is the fitted concentration of half-maximal effect. The essentials: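 After a 5-hr attachment period at 37 C and 5% CO2, wild-type HepG2 cells received compounds in DMSO. Sixteen hours later CellTiter-Fluor was dispensed and the fluorescent signal quantified after a further hour.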
Experiment [7] has as its target Nuclear receptor subfamily 1 group I member 2 (Homo sapiens) (UniProt O75469). As to the kind of experiment: Human pregnane X receptor (PXR) small molecule agonists, qHTS assay (AID 1346982). Note: nearly all actives have a fitted effect of over 35% in size. Note: potency is the fitted concentration of half-maximal effect. In a few lines:
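Tox21 qHTS; PXR-Luc HepG2; compounds pinned from DMSO; 24 hr, 37 C; ONE-Glo luciferase detection, 30 min room temperature.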

The target in experiment [8] is Cytochrome P450 2D6 (Homo sapiens) (UniProt P10635). As to the kind of experiment: Cytochrome P450 Family 2 Subfamily D Member 6 (CYP2D6) small molecule antagonists: luciferase reporter qHTS assay (AID 1671196). Note: nearly all actives have a fitted effect of over 50% in size. Note: potency is the fitted concentration of half-maximal effect. In a few lines:
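Room-temperature luminescent CYP2D6 activity assay: compound preincubated 10 min with enzyme–substrate mix, NADPH-initiated reaction 1 h, detection reagent 20 min before reading.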

Experiment [9] deals with Cytochrome P450 2C19 (Homo sapiens) (UniProt P33261). As to the kind of experiment: Cytochrome P450 Family 2 Subfamily C Member 19 (CYP2C19) small molecule antagonists: luciferase reporter qHTS assay (AID 1671197). Note: nearly all actives have a fitted effect of over 65% in size. Note: potency is the fitted concentration of half-maximal effect. The essentials: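 P450-Glo CYP2C19 screening system; proluciferin substrate; DMSO compound stocks; 10 min RT preincubation; NADPH regeneration, 1 h at 37C; luciferin detection reagent, 20 min RT; luminescence as RLU.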
Sequence of Cytochrome P450 2C19 (Homo sapiens) (P33261 whole entry, looked up): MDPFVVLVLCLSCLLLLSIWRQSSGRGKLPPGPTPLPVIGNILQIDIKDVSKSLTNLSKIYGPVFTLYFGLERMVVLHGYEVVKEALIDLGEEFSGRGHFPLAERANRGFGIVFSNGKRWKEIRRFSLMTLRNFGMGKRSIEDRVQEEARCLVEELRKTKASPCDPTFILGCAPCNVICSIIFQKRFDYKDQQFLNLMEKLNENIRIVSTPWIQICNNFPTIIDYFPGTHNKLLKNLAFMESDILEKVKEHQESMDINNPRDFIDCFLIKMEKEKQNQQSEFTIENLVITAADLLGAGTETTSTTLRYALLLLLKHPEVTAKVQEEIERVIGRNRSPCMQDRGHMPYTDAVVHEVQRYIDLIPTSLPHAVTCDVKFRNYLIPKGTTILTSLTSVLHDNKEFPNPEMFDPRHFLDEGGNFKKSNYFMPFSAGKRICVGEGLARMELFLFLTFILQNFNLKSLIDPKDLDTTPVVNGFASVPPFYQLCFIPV
(In general: In a reporter assay the amount or activity of a reporter protein is the signal.)

Experiment [10] deals with Voltage-gated inwardly rectifying potassium channel KCNH2 (Homo sapiens) (UniProt Q12809). As to the kind of experiment: Human Ether-a-go-go-Related Gene (hERG) channel small molecule antagonists: fluorescence cell-based qHTS assay (AID 1671200).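 Note: hERG-expressing U2OS cells given a thallium stimulus after FluxOR II dye loading; series mostly up to about 77 µM; nearly all actives have a fitted effect of over 50% in size.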 The essentials:
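Fluorescence at 540 nm emission (480 nm excitation) was recorded kinetically for 2 min at 1-second intervals once the thallium-containing stimulus reached cells previously loaded with FluxOR II dye.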

In experiment [11] the target is Cytochrome P450 3A4 (Homo sapiens) (UniProt P08684). As to the kind of experiment: Cytochrome P450 Family 3 Subfamily A Member 4 (CYP3A4) small molecule antagonists: luciferase reporter qHTS assay (AID 1671201). Note: nearly all actives have a fitted effect of over 50% in size. Note: potency is the fitted concentration of half-maximal effect. The essentials:
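qHTS, 1536-well. CYP3A4 + proluciferin substrate, cpd 10 min RT → NADPH regen 1 h RT → detection reagent 20 min → luminescence (RLU). Ketoconazole positive control.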

Experiment [12] deals with Cytochrome P450 2C9 (Homo sapiens) (UniProt P11712). As to the kind of experiment: Cytochrome P450 Family 2 Subfamily C Member 9 (CYP2C9) small molecule antagonists: luciferase reporter qHTS assay (AID 1671198). Note: nearly all actives have a fitted effect of over 50% in size. Note: potency is the fitted concentration of half-maximal effect. The essentials:
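Enzyme-substrate mix preincubated with compound 10 min at room temperature; reaction started with NADPH regeneration solution, 1 h 37C. Luminescent luciferin product read after 20 min detection reagent.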

Experiment [13] addresses Cytochrome P450 1A2 (Homo sapiens) (UniProt P05177). As to the kind of experiment: Cytochrome P450 Family 1 Subfamily A Member 2 (CYP1A2) small molecule antagonists: luciferase reporter qHTS assay (AID 1671199). Note: nearly all actives have a fitted effect of over 50% in size. Note: potency is the fitted concentration of half-maximal effect. The essentials: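 Room-temperature CYP1A2 reaction with proluciferin substrate: compounds added from DMSO, 10 min preincubation, NADPH regeneration for 1 h. Luciferin detection reagent then added; luminescence recorded as RLU.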

Experiment [14] deals with Nuclear receptor subfamily 1 group I member 2 (Homo sapiens) (UniProt O75469). As to the kind of experiment: CYP3A4 induction through human pregnane X receptor (PXR) by small molecules, qHTS assay (AID 1346984). Note: nearly all actives have a fitted effect of over 40% in size. The essentials:
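Cells (DPX-2; HepG2 with PXR element plus CYP3A4-promoter luciferase) settled 5hr, then were treated 24hr at 37C. A 3hr, 3uM-final Luciferin-IPA step preceded luminescence measurement with One-Glo.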

Values without a mark were called inactive. Inconclusive results are not listed. Calls of active or inactive are those of the source. Unless noted, calls come from the whole dose curve; as a rule, active = well fitted curve in the direction sought with a large enough effect in the repeat runs; inconclusive = weak or mixed curves; inactive = no such curve, though single readings can be large; an effect the other way counts as inactive or inconclusive.

Sequence of Cytochrome P450 1A2 (Homo sapiens) (P05177 whole entry, looked up): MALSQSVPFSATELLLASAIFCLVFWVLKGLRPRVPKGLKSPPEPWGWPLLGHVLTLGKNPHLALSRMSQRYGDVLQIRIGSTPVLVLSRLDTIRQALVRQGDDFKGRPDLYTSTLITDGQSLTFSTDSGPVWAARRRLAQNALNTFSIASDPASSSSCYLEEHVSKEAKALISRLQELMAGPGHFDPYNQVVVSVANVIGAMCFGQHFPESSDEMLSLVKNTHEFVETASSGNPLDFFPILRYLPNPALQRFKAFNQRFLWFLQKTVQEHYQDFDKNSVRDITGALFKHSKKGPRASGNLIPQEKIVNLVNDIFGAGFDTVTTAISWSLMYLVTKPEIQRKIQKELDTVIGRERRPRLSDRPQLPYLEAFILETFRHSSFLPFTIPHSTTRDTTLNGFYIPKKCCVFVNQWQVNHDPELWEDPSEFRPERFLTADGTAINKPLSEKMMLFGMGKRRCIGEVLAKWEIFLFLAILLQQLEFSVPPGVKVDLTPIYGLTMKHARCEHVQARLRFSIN
Sequence of Cytochrome P450 3A4 (Homo sapiens) (P08684 whole entry, looked up): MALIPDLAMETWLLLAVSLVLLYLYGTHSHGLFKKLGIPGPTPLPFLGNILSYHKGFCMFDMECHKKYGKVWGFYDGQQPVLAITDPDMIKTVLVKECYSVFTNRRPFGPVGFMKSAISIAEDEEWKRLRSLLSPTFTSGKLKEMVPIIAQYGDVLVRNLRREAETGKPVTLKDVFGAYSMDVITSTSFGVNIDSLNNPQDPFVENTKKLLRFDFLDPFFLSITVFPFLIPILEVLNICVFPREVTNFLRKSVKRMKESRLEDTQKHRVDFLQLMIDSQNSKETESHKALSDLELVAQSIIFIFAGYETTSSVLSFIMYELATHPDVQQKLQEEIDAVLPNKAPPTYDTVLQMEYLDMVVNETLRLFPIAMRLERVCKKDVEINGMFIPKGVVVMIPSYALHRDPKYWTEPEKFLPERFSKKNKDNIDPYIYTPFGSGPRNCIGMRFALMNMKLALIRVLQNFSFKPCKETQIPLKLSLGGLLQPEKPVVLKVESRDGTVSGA
Sequence of Thyrotropin-releasing hormone receptor (Homo sapiens) (P34981 whole entry, looked up): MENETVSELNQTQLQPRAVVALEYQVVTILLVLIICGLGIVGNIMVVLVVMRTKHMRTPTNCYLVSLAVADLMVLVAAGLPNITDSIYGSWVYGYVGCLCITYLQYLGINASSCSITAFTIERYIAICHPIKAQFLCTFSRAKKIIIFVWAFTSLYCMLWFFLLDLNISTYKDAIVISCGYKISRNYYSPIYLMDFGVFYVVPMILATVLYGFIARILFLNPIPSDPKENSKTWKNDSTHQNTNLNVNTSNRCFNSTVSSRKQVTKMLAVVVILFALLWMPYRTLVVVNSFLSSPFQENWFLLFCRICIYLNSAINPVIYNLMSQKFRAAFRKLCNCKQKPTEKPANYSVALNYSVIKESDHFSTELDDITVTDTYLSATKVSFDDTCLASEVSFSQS
Sequence of Voltage-gated inwardly rectifying potassium channel KCNH2 (Homo sapiens) (Q12809 whole entry, looked up): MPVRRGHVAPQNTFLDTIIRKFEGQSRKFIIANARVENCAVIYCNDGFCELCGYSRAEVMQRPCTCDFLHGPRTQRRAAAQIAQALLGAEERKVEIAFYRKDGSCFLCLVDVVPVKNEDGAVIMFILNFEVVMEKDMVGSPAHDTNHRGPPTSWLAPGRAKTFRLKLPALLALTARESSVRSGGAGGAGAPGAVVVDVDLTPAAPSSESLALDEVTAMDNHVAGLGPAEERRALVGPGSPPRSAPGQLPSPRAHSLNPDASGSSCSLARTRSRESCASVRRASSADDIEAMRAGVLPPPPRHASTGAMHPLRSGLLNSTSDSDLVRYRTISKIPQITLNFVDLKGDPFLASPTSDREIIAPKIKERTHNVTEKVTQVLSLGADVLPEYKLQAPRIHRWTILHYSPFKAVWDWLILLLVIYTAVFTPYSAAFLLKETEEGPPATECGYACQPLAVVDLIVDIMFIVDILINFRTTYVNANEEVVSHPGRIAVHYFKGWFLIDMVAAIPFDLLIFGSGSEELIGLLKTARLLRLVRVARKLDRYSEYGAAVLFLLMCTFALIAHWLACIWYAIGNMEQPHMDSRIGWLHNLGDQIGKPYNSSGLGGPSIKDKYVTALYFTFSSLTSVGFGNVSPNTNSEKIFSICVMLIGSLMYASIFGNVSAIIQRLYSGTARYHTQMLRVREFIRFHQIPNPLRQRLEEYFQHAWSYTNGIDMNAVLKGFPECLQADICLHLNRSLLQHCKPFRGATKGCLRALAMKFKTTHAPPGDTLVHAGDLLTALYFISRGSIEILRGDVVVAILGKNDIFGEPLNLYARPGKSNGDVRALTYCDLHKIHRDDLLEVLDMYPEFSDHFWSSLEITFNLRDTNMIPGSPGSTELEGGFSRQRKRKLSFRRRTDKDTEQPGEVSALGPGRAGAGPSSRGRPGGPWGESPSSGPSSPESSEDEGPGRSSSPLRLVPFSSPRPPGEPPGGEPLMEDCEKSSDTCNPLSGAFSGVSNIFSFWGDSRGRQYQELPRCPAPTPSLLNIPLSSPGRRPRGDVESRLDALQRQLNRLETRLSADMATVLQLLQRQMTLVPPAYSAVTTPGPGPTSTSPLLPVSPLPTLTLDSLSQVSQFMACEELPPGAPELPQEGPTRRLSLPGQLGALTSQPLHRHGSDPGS
Sequence of Cytochrome P450 2C9 (Homo sapiens) (P11712 whole entry, looked up): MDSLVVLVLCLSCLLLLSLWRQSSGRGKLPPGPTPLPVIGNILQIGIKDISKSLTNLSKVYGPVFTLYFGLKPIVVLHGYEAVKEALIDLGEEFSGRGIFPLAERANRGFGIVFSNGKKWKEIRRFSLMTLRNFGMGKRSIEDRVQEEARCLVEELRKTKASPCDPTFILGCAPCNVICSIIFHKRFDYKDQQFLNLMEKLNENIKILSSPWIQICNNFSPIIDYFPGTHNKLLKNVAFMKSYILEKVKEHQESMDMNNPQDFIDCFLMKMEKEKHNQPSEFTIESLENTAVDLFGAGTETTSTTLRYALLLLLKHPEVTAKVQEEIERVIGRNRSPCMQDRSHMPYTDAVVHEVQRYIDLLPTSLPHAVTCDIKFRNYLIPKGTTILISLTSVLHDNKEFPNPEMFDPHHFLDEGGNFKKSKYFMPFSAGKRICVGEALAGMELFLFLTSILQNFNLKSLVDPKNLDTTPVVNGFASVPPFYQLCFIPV
Sequence of Cytochrome P450 2D6 (Homo sapiens) (P10635 whole entry, looked up): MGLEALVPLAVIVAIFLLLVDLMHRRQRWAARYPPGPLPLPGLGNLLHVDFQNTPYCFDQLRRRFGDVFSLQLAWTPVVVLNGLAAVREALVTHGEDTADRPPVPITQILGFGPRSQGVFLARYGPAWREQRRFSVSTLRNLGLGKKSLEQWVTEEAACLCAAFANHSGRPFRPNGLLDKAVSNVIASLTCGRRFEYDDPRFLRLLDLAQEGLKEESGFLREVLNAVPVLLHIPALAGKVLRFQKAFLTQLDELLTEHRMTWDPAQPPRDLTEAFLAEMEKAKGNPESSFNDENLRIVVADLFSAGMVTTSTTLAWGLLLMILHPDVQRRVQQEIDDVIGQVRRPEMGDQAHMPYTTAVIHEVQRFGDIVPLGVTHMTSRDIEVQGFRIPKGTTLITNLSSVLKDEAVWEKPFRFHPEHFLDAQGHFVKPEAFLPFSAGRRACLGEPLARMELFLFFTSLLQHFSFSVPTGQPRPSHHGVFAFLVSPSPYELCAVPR
Sequence of Nuclear receptor subfamily 1 group I member 2 (Homo sapiens) (O75469 whole entry, looked up): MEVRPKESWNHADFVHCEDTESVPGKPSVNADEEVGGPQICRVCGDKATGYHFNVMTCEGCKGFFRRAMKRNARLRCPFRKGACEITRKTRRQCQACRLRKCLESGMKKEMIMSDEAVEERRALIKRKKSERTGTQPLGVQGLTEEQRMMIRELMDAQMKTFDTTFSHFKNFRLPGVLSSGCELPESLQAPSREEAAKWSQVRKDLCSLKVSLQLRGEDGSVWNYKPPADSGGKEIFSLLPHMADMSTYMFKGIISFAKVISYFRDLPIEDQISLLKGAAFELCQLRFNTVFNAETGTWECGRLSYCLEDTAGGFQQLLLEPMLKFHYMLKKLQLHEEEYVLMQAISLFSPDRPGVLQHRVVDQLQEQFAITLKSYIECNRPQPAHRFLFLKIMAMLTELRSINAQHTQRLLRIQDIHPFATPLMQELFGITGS

For the molecule `O=C(O)c1cccnc1Nc1cccc(C(F)(F)F)c1`, in [1], the molecule was called inactive. The Potency result in [2], in experiment [3], in experiment [4], in experiment [5], in [6] and in [8] was “inactive” throughout. Moreover, the Potency entry in experiment [9], in experiment [10] and in [11] was “inactive” throughout. Further, the Potency in experiment [7] is 13.3 µM (active).

`CC1(C)CC(O)CC(C)(C)N1[O]`: the result in experiment [1] was inactive. Also, the Potency entry in experiment [2], in [3], in experiment [4], in [5], in experiment [6] and in experiment [7] was “inactive” in each case. The Potency entry in [8], in experiment [12], in experiment [13], in experiment [10] and in experiment [11] was “inactive” each time.

Regarding `CC(C)=CCC/C(C)=C/C=N/O`, the outcome in [1] was inactive. Also, the Potency entry in experiment [2], in experiment [3], in experiment [4], in [5] and in [6] was “inactive” each time. Further, the Potency is 34.4 µM (active) in experiment [7]; 35.6 µM (active) in [8]; 39.9 µM (active) in [12]; 39.9 µM (active) in experiment [13]; 28.3 µM (active) in experiment [11].

As to `CC(C)=CCCC(C)C=O` (stereo unspecified), the molecule was classed as inactive in experiment [1]. In addition, the Potency entry in experiment [2], in experiment [3], in experiment [4], in [5], in experiment [6] and in experiment [7] was “inactive” in each case. In addition, the Potency entry in experiment [8], in experiment [13] and in [10] was “inactive” in each case. For the same molecule, in experiment [11], the Potency was 35.6 µM (active).

Consider `OCCOc1cccc(OCCO)c1`, for which the molecule was called inactive in [1]. Further, the Potency entry in experiment [2], in [3], in [4], in [5], in experiment [6] and in experiment [7] was “inactive” each time. Besides, the Potency result in experiment [8], in experiment [12] and in experiment [11] was “inactive” throughout.

Take `CCCCCCCCNC`: in [1], the call was inactive. Besides, the Potency result in experiment [2], in [4], in experiment [7], in experiment [13], in [10] and in experiment [11] was “inactive” each time. The Potency in experiment [9] is 22.4 µM (active).

In the case of `CCCCCCC/C=C/C=O`, in experiment [1], the molecule was called inactive. The Potency result in [2], in experiment [4], in experiment [5], in experiment [6], in [7] and in experiment [10] was “inactive” each time. Moreover, the Potency entry in [11] was “inactive”. In addition, the Potency in experiment [8] was 39.9 µM (active); in [9], 79.6 µM (active).

Take `Cc1cc(C)n(CO)n1`: in [1], the molecule was classed as inactive. In addition, the Potency result in experiment [3], in [4], in [5], in [6], in experiment [7] and in [8] was “inactive” throughout. The Potency entry in experiment [9], in experiment [12], in [13] and in experiment [11] was “inactive” throughout.

As to `O=C(c1ccc(Cl)cc1)c1ccc(Cl)cc1`, in experiment [1], the molecule was called inactive. The Potency result in experiment [2], in [4], in experiment [5], in [6], in experiment [8] and in experiment [10] was “inactive” each time. For the same molecule, the Potency entry in experiment [11] was “inactive”. In addition, the figures for the Potency in experiment [9] and in experiment [13] were 1 µM (active) and 2.52 µM (active), respectively.

`O=Cc1ccc(Cl)c([N+](=O)[O-])c1`: in [1], the result was inactive. The Potency entry in [2], in experiment [6], in experiment [7] and in [10] was “inactive” in each case. Besides, the Potency in experiment [4] is 68.6 µM (active); in experiment [8] it was 35.6 µM (active); in experiment [9] it was 22.4 µM (active); in experiment [12], 71 µM (active); in experiment [13], 22.4 µM (active); in [11], 71 µM (active).

For `CCCC(=O)OCCC(C)C`, the call in [1] was inactive. Besides, the Potency entry in experiment [3], in [4], in experiment [5], in experiment [6], in experiment [7] and in experiment [8] was “inactive” throughout. Moreover, the Potency result in [9], in experiment [12], in experiment [13], in experiment [10] and in experiment [11] was “inactive” throughout.

For `CCCc1ccc(OC)cc1`, the result in [1] was inactive. Further, the Potency entry in experiment [3], in experiment [4], in experiment [5], in [6], in experiment [7] and in experiment [8] was “inactive” throughout. Also, the Potency result in experiment [10] and in [11] was “inactive” in each case. Moreover, in experiment [9], the Potency was 63.7 µM (active).

Turning to `FC(F)(Cl)C(F)(Cl)Cl`, the molecule was classed as inactive in experiment [1]. The Potency entry in experiment [2], in [4], in experiment [6], in experiment [7], in [12] and in [10] was “inactive” in each case. The Potency result in [11] is “inactive”.

As for `CCCOC(C)=O`, in [1], the molecule was classed as inactive. The Potency result in experiment [2], in [4], in experiment [5], in experiment [6], in experiment [7] and in [8] was “inactive” throughout. In addition, the Potency result in experiment [9], in [12], in [13], in [10] and in [11] was “inactive” each time.

With `O=C1c2ccccc2C(=O)C1c1ccc2ccccc2n1`, the outcome in [1] was inactive. Moreover, the Potency result in experiment [3], in [5], in experiment [8] and in [10] was “inactive” in each case. The Potency in [4] is 9.59 µM (active); in experiment [6], 6.05 µM (active); in experiment [7], 1.91 µM (active); in experiment [9], 3.14 µM (active); in experiment [13], 2.22 µM (active); in experiment [11] it was 1.77 µM (active).

Take `CCCC1CCCC(=O)O1` (stereo unspecified): in experiment [1], the molecule was called inactive. For the same molecule, the Potency entry in [2], in experiment [4], in experiment [5], in [6], in experiment [7] and in experiment [8] was “inactive” throughout. The Potency result in experiment [9], in experiment [13] and in experiment [10] was “inactive” in each case. Further, the Potency in [12] and in experiment [11] was 39.9 µM (active) in each case.

Regarding `O=C(Cl)c1cc(Cl)cc(Cl)c1`, in experiment [1], the outcome was inactive. The Potency result in experiment [2], in experiment [4], in [5], in experiment [6], in experiment [7] and in [8] was “inactive” throughout. Also, the Potency entry in experiment [12], in [13], in experiment [10] and in experiment [11] was “inactive” each time.

Take `Clc1cccc(C(c2ccc3nc[nH]c3c2)n2ccnc2)c1` (stereo unspecified): the molecule was classed as inactive in experiment [1]. Besides, the Potency result in [2], in [4], in experiment [6], in [7], in experiment [14] and in experiment [10] was “inactive” each time. Besides, the Potency in [9] is 2.75 µM (active); in experiment [12], 8.71 µM (active); in [13], 15.5 µM (active).

As to `CCC1=C(C)CN(C(=O)NCCc2ccc(S(=O)(=O)NC(=O)NC3CCC(C)CC3)cc2)C1=O` (stereo unspecified), the call in [1] was inactive. Besides, the Potency result in [2], in [4], in experiment [5], in [6], in [7] and in experiment [8] was “inactive” each time. The Potency result in experiment [9], in experiment [13], in [10] and in [11] was “inactive” in each case.

`O=C1OC(=O)C2CC=CCC12` (stereo unspecified): the molecule was called inactive in experiment [1]. For the same molecule, the Potency result in experiment [2], in [4], in experiment [5], in experiment [7], in experiment [12] and in [13] was “inactive” throughout. Also, the Potency entry in experiment [11] was “inactive”. Also, the Potency in [8] was 35.7 µM (active).
